# Of roughly 8,800 targets only a part is listed; those with a hit were picked by preference. About 0.5% of all pairs of compound and target were hits. Values without a mark were called inactive.
# What was measured:
# Experiment in all cases: log2 fold change, soluble protein after heating vs DMSO (PISA); higher = thermal stabilisation; K562 lysate, 10 uM; active = over 0.2 and 3.5 SD of the protein, either way, in both replicates (recomputed)
# vemurafenib = compound: CCCS(=O)(=O)Nc1ccc(F)c(C(=O)c2c[nH]c3ncc(-c4ccc(Cl)cc4)cc23)c1F [vemurafenib]
# In short: (§1)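 Pellets of K562 cells were dounce-homogenised in PBS pH 7.4 with 1 mM MgCl2, and the crude extract was held at 1 mg/mL protein for a 30 min treatment with 10 μM compound. Aliquots were heated for 3 min over 48°C-58°C and pooled before NP-40 was added to 0.5% at 4°C. The supernatant from 21,000xg for 90 min was quantified by TMTpro 16plex LC-MS/MS with channel sums equalised. Values are reported from duplicates as log-two fold change in thermal stability relative to solvent controls.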
# [1] = compound: CCCS(=O)(=O)Nc1ccc(F)c(C(=O)c2c[nH]c3ncc(Cl)cc23)c1F
# In short: as §1
# barasertib = compound: CCN(CCCOc1ccc2c(Nc3cc(CC(=O)Nc4cccc(F)c4)[nH]n3)ncnc2c1)CCOP(=O)(O)O [barasertib]
# In short: as §1
# [2] = compound: CC[C@@H]1C(=O)N(C)c2cnc(Nc3ccc(C(=O)NC4CCN(C)CC4)cc3OC)nc2N1C1CCCC1
# In short: as §1
# volasertib = compound: CC[C@@H]1C(=O)N(C)c2cnc(Nc3ccc(C(=O)N[C@H]4CC[C@H](N5CCN(CC6CC6)CC5)CC4)cc3OC)nc2N1C(C)C [volasertib]
# In short: as §1
# [3] = compound: CCn1c(C(=O)N(C2CC2)C2CC2)cc2c3c(ncn3C)c(Nc3cc(C)n(C)n3)nc21
# In short: as §1
# [4] = compound: CCn1cc(-c2ccnc3[nH]c(-c4cccc(CN(C)C)c4)cc23)c(-c2ccc(NC(=O)N(C)C)cc2)n1
# In short: as §1
# [5] = compound: CN1CCC(CNc2ccc3ncc(-c4cccc(OC(F)(F)F)c4)n3n2)CC1
# In short: as §1
# saracatinib = compound: CN1CCN(CCOc2cc(OC3CCOCC3)c3c(Nc4c(Cl)ccc5c4OCO5)ncnc3c2)CC1 [saracatinib]
# In short: as §1
# sotrastaurin = compound: CN1CCN(c2nc(C3=C(c4c[nH]c5ccccc45)C(=O)NC3=O)c3ccccc3n2)CC1 [sotrastaurin]
# In short: as §1
# Chain of UniProt Q4G0N4 (Q4G0N4 whole entry, looked up): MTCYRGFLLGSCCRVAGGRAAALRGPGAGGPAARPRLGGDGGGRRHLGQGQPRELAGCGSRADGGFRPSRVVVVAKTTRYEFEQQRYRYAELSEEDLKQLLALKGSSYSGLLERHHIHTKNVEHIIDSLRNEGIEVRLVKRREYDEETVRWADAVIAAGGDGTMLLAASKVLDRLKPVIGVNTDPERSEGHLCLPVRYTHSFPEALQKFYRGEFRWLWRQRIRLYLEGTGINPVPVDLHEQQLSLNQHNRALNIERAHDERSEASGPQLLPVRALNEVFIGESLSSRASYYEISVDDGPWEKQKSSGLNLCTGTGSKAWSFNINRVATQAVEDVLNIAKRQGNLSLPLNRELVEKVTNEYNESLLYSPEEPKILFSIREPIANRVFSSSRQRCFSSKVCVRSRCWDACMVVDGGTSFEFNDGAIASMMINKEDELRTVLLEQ
# Chain of UniProt Q8TDX7 (Q8TDX7 whole entry, looked up): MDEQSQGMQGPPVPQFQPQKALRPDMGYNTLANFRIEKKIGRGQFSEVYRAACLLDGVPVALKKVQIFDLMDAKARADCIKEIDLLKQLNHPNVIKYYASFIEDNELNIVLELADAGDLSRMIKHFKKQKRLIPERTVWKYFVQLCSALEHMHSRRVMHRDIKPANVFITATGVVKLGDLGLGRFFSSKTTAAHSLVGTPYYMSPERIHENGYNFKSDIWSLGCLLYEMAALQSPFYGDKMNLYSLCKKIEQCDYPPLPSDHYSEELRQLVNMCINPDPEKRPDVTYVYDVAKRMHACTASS
# Chain of UniProt Q8TE04 (Q8TE04 whole entry, looked up): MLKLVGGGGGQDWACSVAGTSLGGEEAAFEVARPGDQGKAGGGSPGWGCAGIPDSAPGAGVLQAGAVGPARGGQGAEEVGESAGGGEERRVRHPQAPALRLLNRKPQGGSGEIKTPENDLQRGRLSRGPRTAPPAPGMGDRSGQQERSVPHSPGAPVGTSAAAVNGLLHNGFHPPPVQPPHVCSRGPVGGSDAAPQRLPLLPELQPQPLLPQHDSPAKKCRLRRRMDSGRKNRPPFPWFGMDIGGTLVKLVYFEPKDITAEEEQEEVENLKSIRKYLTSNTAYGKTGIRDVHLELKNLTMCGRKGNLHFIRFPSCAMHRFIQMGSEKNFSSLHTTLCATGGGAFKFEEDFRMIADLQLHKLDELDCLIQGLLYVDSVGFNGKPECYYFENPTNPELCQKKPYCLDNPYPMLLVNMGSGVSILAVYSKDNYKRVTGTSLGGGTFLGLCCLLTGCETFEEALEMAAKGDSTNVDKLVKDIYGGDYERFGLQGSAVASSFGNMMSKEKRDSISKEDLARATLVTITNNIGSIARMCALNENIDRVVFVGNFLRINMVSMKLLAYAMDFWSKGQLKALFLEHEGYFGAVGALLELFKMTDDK
# Chain of UniProt Q9BPZ3 (Q9BPZ3 whole entry, looked up): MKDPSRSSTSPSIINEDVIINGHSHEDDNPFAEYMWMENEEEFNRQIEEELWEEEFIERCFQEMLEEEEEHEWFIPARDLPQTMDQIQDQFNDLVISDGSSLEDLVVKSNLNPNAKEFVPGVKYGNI
# Chain of UniProt Q9Y217 (Q9Y217 whole entry, looked up): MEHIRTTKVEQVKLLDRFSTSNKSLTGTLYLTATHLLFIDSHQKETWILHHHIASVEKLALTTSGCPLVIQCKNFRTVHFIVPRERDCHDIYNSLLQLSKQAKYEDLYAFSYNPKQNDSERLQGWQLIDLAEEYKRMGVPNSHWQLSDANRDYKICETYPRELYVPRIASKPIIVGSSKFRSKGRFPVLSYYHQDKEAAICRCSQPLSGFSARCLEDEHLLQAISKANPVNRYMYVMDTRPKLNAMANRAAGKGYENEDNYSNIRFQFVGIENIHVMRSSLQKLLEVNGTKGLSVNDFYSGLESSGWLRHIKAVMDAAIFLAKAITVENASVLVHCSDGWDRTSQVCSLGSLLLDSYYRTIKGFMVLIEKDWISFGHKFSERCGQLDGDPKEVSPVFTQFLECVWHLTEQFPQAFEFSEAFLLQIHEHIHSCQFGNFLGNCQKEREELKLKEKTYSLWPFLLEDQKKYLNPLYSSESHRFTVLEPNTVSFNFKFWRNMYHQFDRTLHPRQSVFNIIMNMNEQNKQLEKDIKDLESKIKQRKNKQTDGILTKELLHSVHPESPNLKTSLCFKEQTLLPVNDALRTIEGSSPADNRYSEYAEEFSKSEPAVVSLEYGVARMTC
# Chain of UniProt Q9BTX1 (Q9BTX1 whole entry, looked up): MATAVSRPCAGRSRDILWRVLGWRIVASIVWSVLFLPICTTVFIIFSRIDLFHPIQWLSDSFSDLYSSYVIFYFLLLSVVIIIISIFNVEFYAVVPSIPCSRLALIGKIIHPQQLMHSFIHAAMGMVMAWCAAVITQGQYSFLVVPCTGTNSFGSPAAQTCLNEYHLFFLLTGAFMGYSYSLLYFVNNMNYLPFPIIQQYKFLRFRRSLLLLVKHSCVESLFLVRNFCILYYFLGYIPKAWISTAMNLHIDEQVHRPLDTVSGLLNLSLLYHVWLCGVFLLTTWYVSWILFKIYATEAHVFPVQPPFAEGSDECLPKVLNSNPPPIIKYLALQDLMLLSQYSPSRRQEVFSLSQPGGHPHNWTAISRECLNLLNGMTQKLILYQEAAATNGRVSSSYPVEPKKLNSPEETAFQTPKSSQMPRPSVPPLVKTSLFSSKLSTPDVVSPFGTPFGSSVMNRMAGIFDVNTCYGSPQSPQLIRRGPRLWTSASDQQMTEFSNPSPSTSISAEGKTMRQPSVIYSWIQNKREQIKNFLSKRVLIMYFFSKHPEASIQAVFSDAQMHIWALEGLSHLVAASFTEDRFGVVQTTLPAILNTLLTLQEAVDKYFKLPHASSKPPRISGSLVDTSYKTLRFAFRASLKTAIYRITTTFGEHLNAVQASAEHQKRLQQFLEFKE
# Chain of UniProt P03886 (P03886 whole entry, looked up): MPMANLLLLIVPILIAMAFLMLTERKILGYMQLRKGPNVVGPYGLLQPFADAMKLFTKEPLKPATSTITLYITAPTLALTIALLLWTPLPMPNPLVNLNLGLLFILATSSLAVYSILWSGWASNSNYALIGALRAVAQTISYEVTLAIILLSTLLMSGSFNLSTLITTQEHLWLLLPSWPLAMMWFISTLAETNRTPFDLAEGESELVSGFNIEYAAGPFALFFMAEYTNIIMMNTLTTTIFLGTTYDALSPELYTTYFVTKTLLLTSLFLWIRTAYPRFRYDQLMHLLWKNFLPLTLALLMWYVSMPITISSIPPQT
# Chain of UniProt O00221 (O00221 whole entry, looked up): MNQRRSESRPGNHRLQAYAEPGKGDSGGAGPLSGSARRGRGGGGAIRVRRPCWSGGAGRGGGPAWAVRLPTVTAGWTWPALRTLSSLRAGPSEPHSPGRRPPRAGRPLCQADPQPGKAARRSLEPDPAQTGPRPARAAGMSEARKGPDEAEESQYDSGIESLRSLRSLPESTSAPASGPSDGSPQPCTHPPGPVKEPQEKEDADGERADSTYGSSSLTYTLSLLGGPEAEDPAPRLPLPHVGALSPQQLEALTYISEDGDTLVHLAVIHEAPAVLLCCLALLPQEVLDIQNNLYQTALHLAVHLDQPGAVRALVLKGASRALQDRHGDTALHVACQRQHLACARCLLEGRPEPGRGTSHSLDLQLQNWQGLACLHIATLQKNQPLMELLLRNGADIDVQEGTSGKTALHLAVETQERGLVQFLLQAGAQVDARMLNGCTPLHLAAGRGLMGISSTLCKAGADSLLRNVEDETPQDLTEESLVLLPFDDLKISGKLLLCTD
# Chain of UniProt Q8TEW0 (Q8TEW0 whole entry, looked up): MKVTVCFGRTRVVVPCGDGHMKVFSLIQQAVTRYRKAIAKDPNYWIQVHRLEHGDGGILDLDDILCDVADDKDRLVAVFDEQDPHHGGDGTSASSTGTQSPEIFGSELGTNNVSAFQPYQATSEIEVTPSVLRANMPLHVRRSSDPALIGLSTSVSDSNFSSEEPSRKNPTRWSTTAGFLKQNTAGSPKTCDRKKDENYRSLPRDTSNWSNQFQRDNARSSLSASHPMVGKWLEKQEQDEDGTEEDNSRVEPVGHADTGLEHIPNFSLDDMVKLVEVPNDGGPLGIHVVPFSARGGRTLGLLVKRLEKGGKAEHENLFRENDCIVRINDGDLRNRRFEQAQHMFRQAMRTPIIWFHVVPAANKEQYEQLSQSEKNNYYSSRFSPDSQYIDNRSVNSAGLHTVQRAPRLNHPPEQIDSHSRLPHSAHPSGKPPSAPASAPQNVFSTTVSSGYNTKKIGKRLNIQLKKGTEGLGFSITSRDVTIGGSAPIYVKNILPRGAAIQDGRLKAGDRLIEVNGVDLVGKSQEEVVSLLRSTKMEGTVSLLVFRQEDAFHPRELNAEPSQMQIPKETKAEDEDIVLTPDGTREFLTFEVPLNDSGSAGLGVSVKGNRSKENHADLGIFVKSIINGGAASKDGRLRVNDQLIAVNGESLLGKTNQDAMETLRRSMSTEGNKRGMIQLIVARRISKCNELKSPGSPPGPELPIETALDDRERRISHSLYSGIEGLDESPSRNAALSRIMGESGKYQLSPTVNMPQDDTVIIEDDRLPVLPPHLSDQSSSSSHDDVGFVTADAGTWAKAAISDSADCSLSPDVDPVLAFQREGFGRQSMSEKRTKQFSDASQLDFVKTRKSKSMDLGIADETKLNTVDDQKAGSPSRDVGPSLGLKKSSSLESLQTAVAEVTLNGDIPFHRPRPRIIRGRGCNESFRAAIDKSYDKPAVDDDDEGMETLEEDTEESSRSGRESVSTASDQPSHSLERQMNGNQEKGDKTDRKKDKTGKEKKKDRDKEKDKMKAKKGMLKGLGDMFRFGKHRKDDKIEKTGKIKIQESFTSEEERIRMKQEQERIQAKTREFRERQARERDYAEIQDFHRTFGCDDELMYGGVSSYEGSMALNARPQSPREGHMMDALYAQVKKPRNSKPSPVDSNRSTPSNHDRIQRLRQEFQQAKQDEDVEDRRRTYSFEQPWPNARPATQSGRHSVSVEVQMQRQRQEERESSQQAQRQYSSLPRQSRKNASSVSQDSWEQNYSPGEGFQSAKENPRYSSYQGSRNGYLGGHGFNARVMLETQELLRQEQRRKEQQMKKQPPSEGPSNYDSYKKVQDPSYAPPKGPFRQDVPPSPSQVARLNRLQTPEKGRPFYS
Target,log2 fold change (vemurafenib),log2 fold change [1],log2 fold change (barasertib),log2 fold change [2],log2 fold change (volasertib),log2 fold change [3],log2 fold change [4],log2 fold change [5],log2 fold change (saracatinib),log2 fold change (sotrastaurin)
NUP160 (UniProt Q12769),-0.039,0.02,0.052,-0.106,-0.105,0.043,0.057,-0.058,0.043,-0.01
NOC2L (UniProt Q9Y3T9),0.04,0.021,0.028,-0.029,-0.035,0.006,-0.079,-0.016,-0.078,0.05
MTMR6 (UniProt Q9Y217),0.038,0.012,0.018,0.006,-0.024,-0.055,0.217,-0.08,0.024,0.087
NDC1 (UniProt Q9BTX1),0.053,-0.051,0.075,0.081,0.016,-0.02,-0.3,0.155,0.032,0.011
MYO1C (UniProt O00159),-0.016,0.039,-0.012,-0.042,-0.046,0.101,-0.025,-0.018,-0.019,0.028
NFKBIE (UniProt O00221),0.046,0.051,0.174,0.081,-0.106,-0.024,-0.07,-0.045,-0.123,-0.025
MSI2 (UniProt Q96DH6),0.039,-0.007,0.009,0.016,-0.023,0.13,-0.014,0.002,-0.015,-0.002
PAIP2 (UniProt Q9BPZ3),0,-0.013,0.272 (active),0.039,-0.018,0.02,-0.043,-0.001,-0.081,-0.073
NADK2 (UniProt Q4G0N4),0.024,-0.013,0.034,0.078,0.008,-0.016,-0.019,0.02,-0.035,-0.036
PAXBP1 (UniProt Q9Y5B6),0.072,0.006,0.07,-0.008,-0.058,0.042,0.043,0.004,0.02,0.025
ORC2 (UniProt Q13416),0.048,0.007,0.003,-0.077,-0.048,0.002,-0.002,-0.085,0.007,0.049
NNMT (UniProt P40261),0.024,-0.036,-0.059,0.008,0.056,0.015,-0.062,0.03,-0.043,0.021
PARD3 (UniProt Q8TEW0),0.145,-0.017,-0.123,-0.009,-0.016,-0.032,-0.147,-0.08,0.016,0.004
NEK7 (UniProt Q8TDX7),0.086,0.024,0.002,-0.006,-0.091,-0.025,-0.13,0.041,0.013,0.04
NOB1 (UniProt Q9ULX3),-0.002,0.032,-0.053,-0.045,-0.02,-0.003,0.274 (active),-0.102,0.018,-0.009
NCAPH2 (UniProt Q6IBW4),-0.044,0.027,0.058,0.027,-0.002,-0.014,-0.032,0.02,0.001,0.03
OGFOD2 (UniProt Q6N063),0.024,0.173,0.005,-0.147,-0.062,-0.023,-0.042,0.071,-0.047,0.039
NACC1 (UniProt Q96RE7),-0.039,-0.003,0.039,-0.027,0.008,0.004,-0.059,-0.003,-0.016,0.034
NCOR2 (UniProt C9J0Q5),0.006,0.021,0.024,0.009,0.009,0.056,0.019,0.036,-0.026,0.032
NAP1L5 (UniProt Q96NT1),-0.094,0.005,0.037,0.181,-0.033,0.052,0.62 (active),-0.205,-0.15,0.08
NTPCR (UniProt Q9BSD7),0.055,-0.001,0.016,0.005,-0.066,0.032,-0.038,-0.021,-0.009,0.011
NFATC2IP (UniProt Q8NCF5),-0.024,0.069,0.041,0.033,0.006,0,0.076,-0.031,0.003,-0.004
MT-ND1 (UniProt P03886),-0.074,0.012,0.056,-0.068,-0.04,-0.096,-0.355,0.066,0.075,0.038
PANK4 (UniProt Q9NVE7),0.026,0.011,0.054,-0.051,-0.091,0.003,-0.136,0.077,0.001,0.012
PAFAH1B3 (UniProt Q15102),-0.008,0.002,0.119,-0.061,-0.067,0.031,-0.04,-0.021,0.013,-0.009
PANK1 (UniProt Q8TE04),0.086,0.036,0.097,-0.231,-0.063,0.056,0.226,-0.253,0,0.052
MRPL58 (UniProt Q14197),0.104,-0.017,0.033,-0.033,-0.043,0.004,0.148,-0.151,0.04,0.019
